Laboratory results published in the supplement of paper PMC13172266.
Counter-ions that a name gives are not always drawn.

Key:
Experiment in all cases: cell proliferation relative to vehicle (% of vehicle); higher = less growth inhibition
Details in all cases: 72 h
[1] = test system: U2932 TK216-resistant clone 2
Procedure, shortened: (§1)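 Each of 348 targeted inhibitors was tested at 500 nM or 50 nM for 72 h on U2932 cells, both parental and two clones resistant to an ETS-targeting agent. Readout was by MTT with absorbance read on a Cytation 3. Proliferation appears as percent of proliferating cells relative to vehicle (DMSO).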

[2] = test system: U2932 TK216-resistant clone 3
Procedure, shortened: as §1

U2932 parental = test system: U2932 parental
Procedure, shortened: as §1

Row | Compound | cell proliferation ([1]; 50 nM) | cell proliferation ([1]; 500 nM) | cell proliferation ([2]; 50 nM) | cell proliferation ([2]; 500 nM) | cell proliferation (U2932 parental; 50 nM) | cell proliferation (U2932 parental; 500 nM)
1 | Cc1cnc(Nc2ccc(N3CCN(C)CC3)cc2)nc1Nc1cccc(S(=O)(=O)NC(C)(C)C)c1 | 95.6 | 70.3 | 90 | 65.2 | 89.4 | 79.5
2 | COc1cc2c(cc1O)CC[C@@H]1[C@@H]2CC[C@]2(C)[C@@H](O)CC[C@@H]12 [2-Methoxyestradiol (2-MeOE2)] | 105 | 102 | 103 | 83.4 | 99.8 | 54
3 | Cc1nnc(C(C)C)n1C1C[C@H]2CC[C@@H](C1)N2CC[C@H](NC(=O)C1CCC(F)(F)CC1)c1ccccc1 (stereo in doubt) [Maraviroc] | 107 | 99.6 | 96 | 101 | 88 | 89.6
4 | Cc1ccc(F)c(NC(=O)Nc2ccc(-c3cccc4[nH]nc(N)c34)cc2)c1 [Linifanib (ABT-869)] | 99.8 | 93.1 | 99 | 95.7 | 90.6 | 107
5 | CCCCOc1c(C(=O)c2c(F)cc(C)cc2F)c[nH]c2nncc1-2 | 78.8 | 59.3 | 92.2 | 58.9 | 89.3 | 77.1
6 | O=C(O)C(=O)O.[NH-][C@@H]1CCCC[C@H]1[NH-].[Pt+2] [Oxaliplatin] | 104 | 99 | 105 | 96.6 | 96.8 | 93.2
7 | O=C(O)CCNc1cc(N2CCc3ccccc3CC2)nc(-c2ccccn2)n1 | 103 | 100 | 105 | 102 | 99.3 | 99.8
8 | CC(C)C[C@H](NC(=O)[C@H](CCc1ccccc1)NC(=O)CN1CCOCC1)C(=O)N[C@@H](Cc1ccccc1)C(=O)N[C@@H](CC(C)C)C(=O)[C@@]1(C)CO1 [Carfilzomib (PR-171)] | -2.48 | -4.13 | -2.24 | -4.17 | -1.34 | -1.99
9 | CC[C@@H]1C(=O)N(C)c2cnc(Nc3ccc(C(=O)NC4CCN(C)CC4)cc3OC)nc2N1C1CCCC1 | 13.1 | 21 | 16.2 | 23.3 | 14.8 | 20.4
10 | CCCc1ccc(OCC(=O)N(Cc2nc(-c3cccnc3)no2)C(C)C)cc1 | 107 | 102 | 103 | 101 | 85.2 | 97.7
11 | CO[C@H]1C[C@@H]2CC[C@@H](C)[C@@](O)(O2)C(=O)C(=O)N2CCCC[C@H]2C(=O)O[C@H]([C@H](C)C[C@@H]2CC[C@@H](OCCO)[C@H](OC)C2)CC(=O)[C@H](C)/C=C(\C)[C@@H](O)[C@@H](OC)C(=O)[C@H](C)C[C@H](C)/C=C/C=C/C=C/1C [Everolimus (RAD001)] | 65.8 | 65.5 | 64.2 | 66.5 | 55.5 | 59.1
12 | CN1CCN(Cc2ccc(-c3cnc4[nH]cc(-c5ccc6[nH]ccc6c5)c4c3)cc2)CC1 | 96.6 | 91.2 | 97.2 | 85.4 | 92.5 | 101
13 | Oc1cc(O)cc(/C=C/c2ccc(O)c(O)c2)c1 [Piceatannol] | 97.8 | 99.7 | 97.6 | 100 | 98.7 | 94
14 | Cn1nnc2c(C(N)=O)ncn2c1=O [Temozolomide] | 110 | 110 | 107 | 100 | 98.8 | 96.5
15 | Oc1ccc(/C=C/c2cc(O)cc(O)c2)cc1 [Resveratrol] | 102 | 111 | 102 | 106 | 103 | 101
16 | CC(C)(C#N)c1cc(Cn2cncn2)cc(C(C)(C)C#N)c1 [Anastrozole] | 99.8 | 108 | 103 | 101 | 105 | 96.7
17 | CC(=O)Nc1ccc(NC(=S)NC(=O)c2ccc(C(C)(C)C)cc2)cc1 [Tenovin-1] | 105 | 95.1 | 107 | 102 | 102 | 98.7
18 | CN(C)C(=N)NC(=N)N [Metformin HCl] | 110 | 102 | 113 | 108 | 99.9 | 98.9
19 | CC(C)c1cc(-c2n[nH]c(=O)n2-c2ccc3c(ccn3C)c2)c(O)cc1O [Ganetespib (STA-9090)] | 6.02 | 4.07 | 23.7 | 19.8 | 4.55 | 5.59
20 | Cc1ccc(Nc2nccc(N(C)c3ccc4c(C)n(C)nc4c3)n2)cc1S(N)(=O)=O [Pazopanib HCl] | 110 | 102 | 101 | 99.6 | 95.2 | 105
